An excerpt weighted towards active compounds, which were near 18% of everything screened.
CtBP-E1A inh: qHTS Assay for Inhibitors of the CtBP/E1A Interaction. activity change, % (concentration not given with the values). 340,000 compounds, 0.49% hits. CtBP / adenovirus E1A interaction (AlphaScreen). AlphaScreen GST-E1A/His-CtBP binding, 1536-well; stronger effect = lower value; in the data active means activity change below about -65%; inconclusive means mostly about -30% to -63%
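AlphaScreen with 125 nM GST-E1A and 125 nM His-CtBP (5X stocks) in Tris pH 8.0, 300 mM NaCl, BSA, Tween 20, TCEP. Compounds preincubated 2 h at 37 deg C, then glutathione donor/nickel acceptor beads added for 1 h at 37 deg C in dark.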
Six1-Eya2 inh: qHTS Assay for Inhibitors of the Six1/Eya2 Interaction | Homeobox protein SIX1 (Homo sapiens) + Protein phosphatase EYA2 (Homo sapiens), … | AlphaScreen GST-Six1/His-Eya2 binding, biochemical; stronger effect = lower value | activity change, % (no concentration beside the values) | 360,000 compounds, 0.56% hits; in the data active means activity change below about -65%; inconclusive means mostly about -30% to -63%
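AlphaScreen luminescence read after one hour at 37 °C in darkness. Pin-transferred compounds met GST-Six1 and His-Eya2 protein (5X stock 250 nM/500 nM) plus glutathione donor and Ni-chelate acceptor beads (5X, 50 ug/mL).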
TDP1 cell CPT: qHTS for Inhibitors of human tyrosyl-DNA phosphodiesterase 1 (TDP1): qHTS in cells in presence of CPT. 420,000 compounds, 12% hits. chicken DT40 Tdp1-/-;hTDP1 cells + 20 nM CPT, ATP luminescence, 48 h. Potency, µM (titrated, usually from 46.2 µM), for the others: at the highest dose activity change, negative = growth inhibition, hits mostly inhibitors; further: potency means the concentration at half of the fitted maximal effect; nearly all actives have a fitted effect of over 55% in size
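Chicken DT40 Tdp1-/- cells complemented with human TDP1, 400 cells/well, exposed to compounds plus 20 nM camptothecin for at least 48 h at 37 C; viability read as ATP content by CellTiter-Glo luminescence.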
TDP1 cell noCPT: qHTS for Inhibitors of human tyrosyl-DNA phosphodiesterase 1 (TDP1): qHTS in cells in absence of CPT. DT40 Tdp1-/- hTDP1 cells, no CPT, ATP luminescence, 48 h. AID 686978, 2013. 420,000 compounds, 15% hits. Potency, µM (series often up to 46.2 µM), inactives show at the top dose activity change, negative = growth inhibition, actives largely listed as inhibitors; further: potency means the concentration at half of the fitted maximal effect; nearly all actives have a fitted effect of over 55% in size
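DT40 Tdp1-/-;hTDP1 cells, no CPT (DMSO vehicle only), 400 cells/well; compounds pin-transferred; ≥48 hr, 37 °C; CellTiter-Glo 30 min RT dark, luminescence read.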
TDP1 block: qHTS Assay for Inhibitors of Tyrosyl-DNA Phosphodiesterase (TDP1); Tyrosyl-DNA phosphodiesterase 1 (Homo sapiens), Q9NUW8; recombinant TDP1, AlphaScreen DNA substrate cleavage; Potency, µM (highest dose often 130 µM), inactives show at the top dose activity change, negative = inhibition, most hits filed as inhibitors; 350,000 compounds, 0.28% hits; further: potency means the concentration at half of the fitted maximal effect; nearly all actives have a fitted effect of over 40% in size
Target sequence (Q9NUW8 whole entry, looked up): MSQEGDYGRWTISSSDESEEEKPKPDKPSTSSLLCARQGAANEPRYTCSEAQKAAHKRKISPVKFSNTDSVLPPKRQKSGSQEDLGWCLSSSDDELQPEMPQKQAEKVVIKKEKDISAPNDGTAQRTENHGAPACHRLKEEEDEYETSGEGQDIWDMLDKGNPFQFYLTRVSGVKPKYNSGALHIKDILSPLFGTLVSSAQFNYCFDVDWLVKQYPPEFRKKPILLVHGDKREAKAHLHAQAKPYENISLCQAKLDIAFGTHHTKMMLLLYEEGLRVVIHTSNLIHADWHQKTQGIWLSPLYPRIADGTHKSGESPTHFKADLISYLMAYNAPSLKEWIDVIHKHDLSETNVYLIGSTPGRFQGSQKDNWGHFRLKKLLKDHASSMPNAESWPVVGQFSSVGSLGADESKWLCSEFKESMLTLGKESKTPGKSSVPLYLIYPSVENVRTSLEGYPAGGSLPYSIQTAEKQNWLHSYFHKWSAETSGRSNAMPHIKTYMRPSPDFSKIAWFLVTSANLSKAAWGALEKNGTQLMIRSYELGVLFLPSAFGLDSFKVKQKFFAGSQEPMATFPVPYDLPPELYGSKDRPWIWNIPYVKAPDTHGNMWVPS
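Signal: AlphaScreen proximity between streptavidin donor and anti-FITC acceptor beads on intact substrate. Reaction: Tdp1 1 nM, substrate 15 nM final, 5 min RT after 15 min compound preincubation.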
IL1B secr inh: qHTS for Inhibitors of Inflammasome Signaling: IL-1-beta AlphaLISA Primary Screen. THP-1 LPS/ATP IL-1B secretion, AlphaLISA, 16 h; stronger effect = lower value. 360,000 compounds, 4.7% hits. activity change, % at 57.5 µM. AID 743279, 2014; in the data active means activity change below about -50%; inconclusive means mostly about -30% to -49%
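THP-1 cells pretreated 1 hr with compounds (up to 57.5 uM final), then stimulated with LPS (250 ng/mL final) plus ATP (1.25 mM final); secreted IL-1B measured by AlphaLISA after 16 hr, decreased signal indicating inhibition.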
* hit, by the source's call; [ ] = remark or other dose. Unless noted, the call rests on the fitted dose curve; in most records, active means well fitted curve in the direction sought with a large enough effect; inconclusive means small, poorly fitted or top-dose-only effect, or another doubt; inactive means no such curve, though single readings can be large; an effect the other way counts as inactive or inconclusive. On the % scale 0 is the no-effect control and ±100 the full control effect.

For Cc1ccc(CNC(=O)C2CCN(S(=O)(=O)c3ccc4c(c3)CCCN4C(=O)C3CCC3)CC2)cc1 the results were TDP1 cell CPT 20.6µM*, TDP1 cell noCPT 7.31µM* and TDP1 block 4.4%.
For O=C(O)CC1(CC(=O)N2CCN(CCO)CC2)CCCC1 the results were CtBP-E1A inh 0.0, Six1-Eya2 inh 0.1, TDP1 cell CPT -9.1%, TDP1 cell noCPT -18.2%, TDP1 block 5.3% and IL1B secr inh -11.4.
CC(C)c1ccc(NC(=O)c2cn(C3CCCC3)c(=O)c3c2c2ccccc2n3C)cc1 was read as TDP1 cell CPT -25.7%, TDP1 cell noCPT -27.5% and TDP1 block -2.5%.
CCOc1ccccc1C=NNC(=O)C(=O)NN=Cc1ccccc1OCC was read as CtBP-E1A inh -2.1, Six1-Eya2 inh 2.6, TDP1 cell CPT -25.1%, TDP1 cell noCPT -18.4% and IL1B secr inh 25.0.
O=c1c2ccccc2n2c(-c3ccccc3O)nnc2n1Cc1ccc(F)cc1 was read as TDP1 cell CPT -4.9%, TDP1 cell noCPT -11.4% and TDP1 block -2.9%.
For Cc1ccc(S(=O)(=O)N2C[C@H]3C(=O)C[C@@H]4C(=O)N(c5ccccc5)C(=O)[C@@H]4[C@@H]3C[C@@H]2c2ccccc2)cc1 the results were CtBP-E1A inh -11.7, Six1-Eya2 inh 7.3, TDP1 cell CPT -8.7%, TDP1 cell noCPT 2.3% and IL1B secr inh -9.5.
Screening CCN(Cc1ccccc1)C(=O)c1ccc(C)c(S(=O)(=O)N2CCCCC2)c1 returned CtBP-E1A inh 3.7, Six1-Eya2 inh 2.6, TDP1 cell CPT inconclusive, TDP1 cell noCPT 16.4µM*, TDP1 block -1.4% and IL1B secr inh 0.1.
`Cc1c(C(=O)NCC(C)(C)N2CCOCC2)oc2ccccc12` gave Six1-Eya2 inh 5.4, TDP1 cell CPT -5.9%, TDP1 cell noCPT -3.6%, TDP1 block 0.1% and IL1B secr inh 2.9.
For O=C(c1cccs1)c1c[nH]cc1-c1ccccc1 the results were CtBP-E1A inh -14.5, Six1-Eya2 inh -12.9, TDP1 cell CPT -6.0%, TDP1 cell noCPT -19.9% and IL1B secr inh -56.8*.
`COc1ccccc1CNC(=O)CN(C)Cc1ccc(SC)cc1` gave CtBP-E1A inh 1.3, Six1-Eya2 inh -2.6, TDP1 cell CPT 16.4µM*, TDP1 cell noCPT 23.1µM*, TDP1 block 4.5% and IL1B secr inh -17.1.
`C[C@@H]1[C@H](c2ccccc2)OCCS(=O)(=O)N1Cc1ccccc1F` gave TDP1 cell CPT inconclusive and TDP1 cell noCPT 12.6µM*.
COc1ccc(OC)c(CN2CCN(Cc3ccc(OC)c(OC)c3OC)CC2)c1 was read as CtBP-E1A inh -2.1, Six1-Eya2 inh -3.0, TDP1 cell CPT -27.6%, TDP1 cell noCPT inconclusive and IL1B secr inh 9.5.
`COc1ccc(-c2csc(NC(=O)CN3C(=O)C4CCCCC4C3=O)n2)cc1OC` (configuration not stated) gave CtBP-E1A inh -2.4, Six1-Eya2 inh -17.9, TDP1 cell CPT -1.2%, TDP1 cell noCPT -27.7%, TDP1 block 6.4% and IL1B secr inh inactive.
`O=C(CC1Sc2ncnn2C1=O)Nc1ccc(Br)cc1` (configuration not stated) gave CtBP-E1A inh 0.0, Six1-Eya2 inh 3.0, TDP1 cell CPT 2.06µM*, TDP1 cell noCPT 4.61µM*, TDP1 block -2.2% and IL1B secr inh -11.5.
Screening COc1ccc(NC(=O)C(C)N(C)Cc2ccc3ccccc3c2)cc1 (configuration not stated) returned CtBP-E1A inh -4.3, Six1-Eya2 inh -0.1, TDP1 cell CPT inconclusive, TDP1 cell noCPT 13µM*, TDP1 block 1.9%[0.0935 µM] and IL1B secr inh inconclusive.
For CCOC(=O)c1c(N)sc(C(=O)Nc2ccccc2)c1C the results were Six1-Eya2 inh 5.0, TDP1 cell CPT inconclusive, TDP1 cell noCPT 18.4µM*, TDP1 block 4.9% and IL1B secr inh -21.1.
For O=S(=O)(c1ccc(Br)s1)N1CCN(CCOc2ccccc2)CC1 the results were CtBP-E1A inh 5.8, Six1-Eya2 inh 0.2, TDP1 cell CPT 20.6µM*, TDP1 cell noCPT inconclusive, TDP1 block -2.0% and IL1B secr inh inconclusive.
Screening COc1ccccc1NC(=O)N1CCN(c2cc(-c3ccccc3)nc3ncnn23)CC1 returned CtBP-E1A inh -18.7, Six1-Eya2 inh -16.0, TDP1 cell CPT 4.61µM*, TDP1 cell noCPT 4.11µM*, TDP1 block 1.9% and IL1B secr inh inconclusive.
Screening CCOC(=O)c1ccc(NS(=O)(=O)c2ccc3c(c2)n(C)c(=O)n3C)cc1 returned Six1-Eya2 inh -9.7, TDP1 cell CPT 20.6µM*, TDP1 cell noCPT 18.4µM*, TDP1 block -1.1% and IL1B secr inh -3.9.
Cc1ccccc1NS(=O)(=O)c1ccc(C(=O)N2CCN(c3ccccc3O)CC2)cc1 was read as CtBP-E1A inh -2.8, Six1-Eya2 inh -5.8, TDP1 cell CPT 11.6µM*, TDP1 cell noCPT 14.6µM*, TDP1 block 3.0% and IL1B secr inh inconclusive.
`Cc1cccc(Nc2nnc(-c3ccc(C)c(S(=O)(=O)N4CCN(C)CC4)c3)c3ccccc23)c1` gave TDP1 cell CPT 20.6µM* and TDP1 cell noCPT inconclusive.
Screening COc1cc(/C=N/N(C)C)cc(Br)c1O returned CtBP-E1A inh -8.6, Six1-Eya2 inh -1.5, TDP1 cell CPT -1.5%, TDP1 cell noCPT 0.8%, TDP1 block 1.2% and IL1B secr inh -3.9.
`Cc1cccc(OCCNc2cc(N3CCN(CCO)CC3)ccc2[N+](=O)[O-])c1` gave CtBP-E1A inh 21.4, Six1-Eya2 inh inconclusive, TDP1 cell CPT inconclusive, TDP1 cell noCPT 20.6µM*, TDP1 block 5.5% and IL1B secr inh 0.0.
For O=C(c1csnn1)N1CCC2(CCN(Cc3cc(C(F)(F)F)cc(C(F)(F)F)c3)CC2)CC1 the results were TDP1 cell CPT inconclusive and TDP1 cell noCPT 23.1µM*.

Bioassay records: PubChem, National Center for Advancing Translational Sciences (NCATS)
